An excerpt weighted towards active compounds, which were near 3.4% of everything screened.
PLC-gamma1 inh: inhibitors of human phospholipase C gamma1. P19174. purified PLC-gamma1, fluorogenic substrate, fluorescence. inhibition, % at 12.2 µM. 0.84% of 370,000 active
HGIII-sPLA2 inh: Inhibits HGIII-sPLA2 liposome hydrolysis, primary screen; Q9NZ20; QFRET BODIPY PC-A2 liposome hydrolysis, fluorescence; inhibition, % at 12.2 µM; 0.56% of 370,000 active; AID 743126;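 active = inhibition above mean plus 3 SD of compounds lying within the high and low control bounds, cut at about 19% in these data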;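 also: 0% = median of test compound wells and 100% = no enzyme DMSO wells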
proKLK7 act: activates the human kallikrein-7 zymogen | P49862 | purified proKLK7, EDANS-DABCYL substrate fluorescence; 100% is mature enzyme control, 0% vehicle | activation, % at 7 µM | 0.9% of 370,000 active | AID 652039;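 active = activation above the mean of all tested compounds plus 3 SD, computed per campaign excluding outliers beyond control limits, cut at about 13% in these data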
ADAM10 inh: inhibits human ADAM10; inhibition, % at 7 µM; 0.62% of 370,000 active; O14672; recombinant ADAM10, EDANS/DABCYL FRET peptide cleavage, 3 h;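 active = inhibition above a per-campaign cutoff equal to the mean of compounds falling between control-based bounds plus 3 SD, cut at about 20% in these data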;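 also: 0% = DMSO wells while the 100% control is not disclosed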
ADAM17 inh: inhibitors of human ADAM17 | P78536 | 0.83% of 370,000 active | AID 720648 | recombinant ADAM17, EDANS/DABCYL FRET peptide cleavage | inhibition, % at 6.95 µM;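 active = inhibition above the mean of compounds lying between control limits plus 3 SD, set per campaign, cut at about 8.5% in these data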;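 also: 0% = DMSO-only wells as the low control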
Target sequence (P78536 215-824 limits assumed): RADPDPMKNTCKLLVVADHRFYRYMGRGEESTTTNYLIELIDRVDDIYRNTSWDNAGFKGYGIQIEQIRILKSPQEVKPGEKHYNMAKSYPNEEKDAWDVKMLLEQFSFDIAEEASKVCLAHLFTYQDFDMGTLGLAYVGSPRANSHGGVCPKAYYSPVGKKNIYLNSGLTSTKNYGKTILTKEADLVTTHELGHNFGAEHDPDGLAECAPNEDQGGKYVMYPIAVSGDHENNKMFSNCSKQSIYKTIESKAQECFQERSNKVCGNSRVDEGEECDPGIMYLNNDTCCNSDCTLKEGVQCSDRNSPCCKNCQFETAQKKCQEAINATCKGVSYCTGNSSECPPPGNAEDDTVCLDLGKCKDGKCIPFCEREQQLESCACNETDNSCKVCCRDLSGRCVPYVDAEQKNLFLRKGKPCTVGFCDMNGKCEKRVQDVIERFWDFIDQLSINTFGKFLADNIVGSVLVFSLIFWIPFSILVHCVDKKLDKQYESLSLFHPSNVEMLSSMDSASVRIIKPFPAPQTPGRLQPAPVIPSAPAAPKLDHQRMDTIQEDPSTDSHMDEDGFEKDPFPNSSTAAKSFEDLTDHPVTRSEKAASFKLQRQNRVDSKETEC
PLC-beta3 inh: blocks human PLC-beta3 enzyme activity. Q01970. Purified PLC-beta3, fluorogenic substrate, fluorescence. inhibition, % at 12.2 µM. 0.18% of 370,000 active. AID 720704; in the data active = inhibition above about 11%;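 also: 0% = median of compound wells on plate and 100% = full blocker control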
PLCg1 ctr: PLC-gamma1 inhibition, counter-screen for PLC-beta3 hits. AID 743258. purified PLC-gamma1, fluorogenic substrate, fluorescence. 3.1% of 3,300 active. inhibition, % at 12.3 µM. shares compounds with PLC-gamma1 inh
PLCb3 confirm: confirmation of human PLC-beta3 inhibitors; shares compounds with PLC-gamma1 inh; purified PLC-beta3, fluorogenic substrate fluorescence; inhibition, % at 12.3 µM; 1% of 3,300 active; AID 743261; in the data active = inhibition above about 11%
* hit, by the source's call; nt = no result shown. Rule as the data show it, unless noted: active = inhibition above about 9.5%; inactive = the rest.

SMILES	PLC-gamma1 inh	HGIII-sPLA2 inh	proKLK7 act	ADAM10 inh	ADAM17 inh	PLC-beta3 inh	PLCg1 ctr	PLCb3 confirm
Nc1c(N(Cc2ccccc2)C(=O)COc2ccc([N+](=O)[O-])cc2)c(=O)[nH]c(=O)n1Cc1ccccc1	-2	-2	1	1	-1	1	nt	nt
CNC(=O)COC(=O)c1ccc2c(c1)S(=O)(=O)c1ccccc1C2=O	-2	3	0	-5	0	-1	nt	nt
CC1C(=O)Nc2ccccc2N1C(=O)c1cccc(C(F)(F)F)c1 (centres undefined)	13*	7	0	0	4	-3	-4	1
O=C(NCCc1nc2ccccc2n1CCOc1cc(F)ccc1F)C1CCCCC1	11*	-4	nt	6	3	11*	1	-17
CCCCCCNC(=O)c1c(N)[nH]c(C(=O)c2ccccc2)c1-c1ccc(O)cc1	1	3	nt	-15	-3	-11	nt	nt
Cc1ccccc1NS(=O)(=O)c1ccc(NS(=O)(=O)c2cccs2)cc1	-3	-27	0	-1	-3	-7	nt	nt
CN(C)c1ccc(CN(CC2CCCO2)C(=O)c2cc3ccccc3o2)cc1 (centres undefined)	0	7	-1	4	1	1	nt	nt
CN(C)c1ccc(C(CN)c2c[nH]c3ccccc23)cc1 (centres undefined)	-5	6	0	-3	-4	-16	nt	nt
Cc1cc(C)cc(Nc2nc3ccccc3c(=O)[nH]2)c1	3	-9	0	6	2	0	nt	nt
Nc1ccc(O)c([N+](=O)[O-])c1	21*	8	0	4	-2	7	19*	1
CC(NC(=O)c1ccccc1Cl)C1COc2ccccc2O1 (centres undefined)	7	1	0	2	1	13*	1	1
Cc1cc(Oc2ccc(C#N)cc2)nc(N2CCOCC2)n1	0	1	0	0	-5	1	nt	nt
CC(C)(C)c1ccc(/C=N/NC(=S)NC2CCCCC2)cc1	11*	-8	-1	1	4	6	1	-4
Nc1ncnc2c1ncn2C1OC(COP(=O)(O)O)C(O)C1O (centres undefined)	41*	5	1	-5	-8	1	55*	1
C=CCn1c(N2CCCC2)nc2c1c(=O)n(C)c(=O)n2C	9.7*	4	0	10	3	-1	3	2
Clc1nc(Cl)nc(N(c2ccccc2)c2ccccc2)n1	9.6*	5	0	2	3	6	-5	0
C[C@H](CO)N1C[C@H](C)[C@@H](CN(C)S(=O)(=O)c2ccc(F)cc2)Oc2c(NC(=O)Cc3ccccc3)cccc2C1=O	-2	0	0	-10	-6	2	nt	nt
CCOC(=O)N(NC(=O)C(O)(c1ccccc1)c1ccccc1)c1ccccc1	14*	0	0	5	6	8	-1	4
O=C(N[C@@H](Cc1ccccc1)C(=O)NC1CC1)c1ccc(Cl)cc1	10*	2	0	-2	1	-3	0	1
CN1CC(=O)N(CC(=O)Nc2ccc(N(C)C)cc2)c2ccccc2C1=O	13*	13	0	8	3	5	0	-4
Cc1nn(-c2ccccc2)c(C)c1NC(=O)c1cccs1	12*	3	0	2	5	2	-6	-3
O=C1c2cccnc2C(=O)N1c1cccc([N+](=O)[O-])c1	16*	2	-1	-1	5	0	-2	-3
Nc1ncnc2c1ncn2[C@@H]1O[C@H](COS(=O)(=O)O)[C@@H](O)[C@H]1O	1	10	0	6	-2	1	nt	nt
COc1ccc([N+](=O)[O-])cc1NC(=O)CSCc1ccccc1C	2	-2	1	9	1	3	nt	nt
C[C@H]1CN([C@@H](C)CO)C(=O)CCCn2cc(nn2)CO[C@@H]1CN(C)S(=O)(=O)c1ccccc1F	3	6	1	-9	0	4	nt	nt
SMILES	PLC-gamma1 inh	HGIII-sPLA2 inh	proKLK7 act	ADAM10 inh	ADAM17 inh	PLC-beta3 inh	PLCg1 ctr	PLCb3 confirm
CC1CCN(CC(O)COc2ccc(OCC(O)CN3CCC(C)CC3)cc2)CC1 (centres undefined)	1	-4	-1	3	-2	-1	nt	nt
COc1ccc(NC(=O)c2cccc3c(Br)cccc23)cc1	1	0	0	-3	-3	-9	nt	nt
O=C(/C=C/c1cccc([N+](=O)[O-])c1)NCc1ccccc1	1	0	0	-3	3	0	nt	nt
Cc1nnc(N/N=C/c2cccc(OCc3ccc(Cl)c(Cl)c3)c2)n1N	13*	0	0	8	4	11*	-21	-13
O=C(NCCNC(=O)c1cc(OCC(F)(F)F)ccc1OCC(F)(F)F)Nc1ccc(OC(F)(F)F)cc1	12*	3	0	6	5	-2	-7	-3
NC(=O)c1ccc(NC(=O)COC(=O)CCC2CCCCC2)cc1	14*	-8	0	10	5	-6	-5	-3
CCOC(=O)C1=C(CSc2nc3c(cc2C#N)CCC3)OC(N)=C(C#N)C1c1ccccc1 (centres undefined)	-98	-8	5	-96	-30	-124	nt	nt
CC(=O)Nc1ccc(-c2ccnc3c2CC(C)(C(=O)NCc2ccc(N4CCN(C)CC4)cc2)O3)cc1 (centres undefined)	0	-5	0	-2	0	11*	-2	1
CC(C)C(=O)Nc1cccc(C(=O)Nc2ccc(S(=O)(=O)Nc3nccs3)cc2)c1	9	-6	0	6	2	3	nt	nt
CN(C)c1ccc(CNC(=O)C2(C)Cc3c(-c4cccc(C(N)=O)c4)ccnc3O2)cc1 (centres undefined)	10.0*	19	0	-2	-4	0	-5	-3
O=C(OCc1ccccc1C(F)(F)F)c1cc([N+](=O)[O-])ccc1N1CCOCC1	10*	-11	0	6	7	3	-1	2
O=C(CN1C(=O)c2ccccc2S1(=O)=O)N1CCN(c2ccc(F)cc2)CC1	11*	5	0	7	8	7	-5	-3
COc1ccc(CNc2nc(NCc3ccc(OC)cc3)c3[nH]cnc3n2)cc1	12*	-27	0	10	3	9	0	-2
COC(=O)c1cn(-c2ccccc2)nc1-c1ccccc1	-4	-7	0	6	-3	2	nt	nt
COc1ccccc1CCC(=O)OCC(=O)Nc1ccc(C(N)=O)cc1	-1	1	0	0	-3	-8	nt	nt
COc1ccc(NC(=O)c2cccc3ccccc23)cc1	9.9*	-4	0	11	2	-4	-8	-4
COC(=O)[C@]12C[C@H](CC(=O)NCC3CCCCC3)C(=O)N(Cc3ccccc3)C1=C[C@H](C(C)C)O[C@@H]2C1CC1	5	-6	0	2	7	12*	-1	-1
COc1ccc(OCC(=O)NC2CCCCCCC2)cc1	11*	6	0	3	5	-4	-3	-2
CCOC(=O)N1CCN(C(=O)c2ccc(CS(=O)Cc3ccccc3Cl)o2)CC1 (centres undefined)	9.9*	0	0	-11	4	-6	-2	3

Bioassay records (PubChem)
